An excerpt weighted towards active compounds, which were near 2.3% of everything screened.
KKLEB tox: counter-screen for CF NF-kB inhibitors: cytotoxicity; AID 602141; 360,000 tested, 0.36% active; KKLEB CF airway cells viability, ATPlite luminescence, overnight; hits give low values; cells stimulated with P. aeruginosa culture filtrate; activity change (cytotoxicity), % at 5 µM;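 active means corrected activity change at or below -50% at 5 µM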
CF NFkB block: blocks PAF-induced NF-kB reporter in cystic fibrosis cells. KKLEB NF-kB-GFP reporter, GFP fluorescence overnight. AID 588850. inhibition, % at 5 µM. 360,000 tested, 0.86% active;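 active means at least 50% inhibition at 5 µM, scaled per plate between neutral and stimulator controls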;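 further: PAF is a Pseudomonas aeruginosa culture filtrate used as stimulus; plate controls were PAF-stimulated DMSO wells for no effect and unstimulated DMSO wells for full effect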
hiPSC survival: hiPSC single-cell survival enhancement. AID 602274. 360,000 tested, 0.044% active. survival enhancement, % at 20 µM. ATPlite luminescence; 100% = ROCK inhibitor wells, 0% = DMSO; in the data active means survival enhancement above about 18%;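 further: cells exposed to compounds for 16 hours before the ATP read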
TWEAK-Fn14 inh: TWEAK-Fn14 signaling inhibition. TWEAK-stimulated Fn14 reporter cells, luciferase luminescence, 8 h. inhibition, % at 10 µM. 360,000 tested, 2% active; in the data active means inhibition above about 50%
LGR2 inh: blocks bursicon-induced cAMP signaling via Drosophila LGR2. HEK293 LGR2, CRE-luciferase, bursicon-stimulated, 4 h. inhibition, % at 9.99 µM. 380,000 tested, 0.35% active. AID 720647;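 active means drop in luminescence signal, shown as inhibition above about 50% in the replicate tests, limit read from the data, passing the limit was not always enough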;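 further: agonist challenge used bursicon conditioned medium at about half maximal strength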
HIF-2a block: blocks HIF-2a reporter activity. 360,000 tested, 0.72% active. 786-0 RCC cells HIF-2a reporter, luciferase luminescence, overnight. inhibition, % at 18.8 µM;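 active means inhibition of the luminescence signal of 40% or more relative to plate controls, in a single-dose primary screen at 18.75 µM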
An asterisk follows results filed as active.

What do the screens show for `O=C(Nc1ccc(Cl)c(Cl)c1)Nc1nnc(CSc2ccccc2)s1`?
KKLEB tox: -56*; CF NFkB block: 73*; hiPSC survival: 2; TWEAK-Fn14 inh: 36; LGR2 inh: 13; HIF-2a block: 5

Results for CCCN1C(=O)C(=O)c2cc(C)ccc21 ?
KKLEB tox: 5; CF NFkB block: -1; hiPSC survival: -2; TWEAK-Fn14 inh: -4; LGR2 inh: 4; HIF-2a block: 3

How did COc1ccc(CC(=O)N2CCOCC2)cc1 do in these assays?
KKLEB tox: -14; CF NFkB block: 13; hiPSC survival: -4; TWEAK-Fn14 inh: 99*; HIF-2a block: 2

Results for C[C@@H]1CN([C@H](C)CO)C(=O)c2cccc(NC(=O)Nc3ccc4c(c3)OCO4)c2O[C@H]1CN(C)Cc1ccncc1 ?
LGR2 inh: -28

What do the screens show for `COc1ccc(C(=O)SC2=NCCS2)cc1`?
KKLEB tox: 10; CF NFkB block: -7; hiPSC survival: 3; TWEAK-Fn14 inh: 54*; LGR2 inh: -5; HIF-2a block: 15

Results for Cc1cc(S(=O)(=O)c2ccc(Cl)cc2)nc(S(=O)(=O)c2ccc(Cl)cc2)c1C#N ?
KKLEB tox: -93*; CF NFkB block: 88*; hiPSC survival: -1; TWEAK-Fn14 inh: 77*; LGR2 inh: 14; HIF-2a block: 89*

What do the screens show for `Cc1ccc(NC(=O)Cc2cc(C(=O)O)c3ccccc3n2)c(C)c1`?
KKLEB tox: 16; CF NFkB block: 41; hiPSC survival: 4; TWEAK-Fn14 inh: 52*; LGR2 inh: 19; HIF-2a block: -23

What do the screens show for `Cc1ccnc(NC(=O)Nc2cccc(F)c2)c1`?
KKLEB tox: 13; CF NFkB block: -8; hiPSC survival: -1; TWEAK-Fn14 inh: 66*; HIF-2a block: -74

What do the screens show for `COc1cc(/C=C2/SC(=Nc3ccc(O)cc3)NC2=O)ccc1O`?
KKLEB tox: 3; CF NFkB block: 71*; hiPSC survival: -1; TWEAK-Fn14 inh: 60*; LGR2 inh: -20; HIF-2a block: 13

How did CN1CCS/C1=C\C=C1/SC(=S)N(CC(=O)O)C1=O do in these assays?
KKLEB tox: -26; CF NFkB block: 16; hiPSC survival: -1; TWEAK-Fn14 inh: 14; LGR2 inh: 1; HIF-2a block: 27

Results for Cc1c(C(=O)NCc2ccc(Cl)c(Cl)c2)sc(=O)n1Cc1ccc(S(=O)(=O)N(C)C)cc1 ?
KKLEB tox: -17; CF NFkB block: -12; hiPSC survival: -3; TWEAK-Fn14 inh: 67*; LGR2 inh: -7; HIF-2a block: -9

Results for Cc1ccsc1/C=C1\CCc2ccccc2C1=O ?
KKLEB tox: -48; CF NFkB block: -24; hiPSC survival: -4; TWEAK-Fn14 inh: 82*; HIF-2a block: -148

Results for CO[C@@H]1CN(C)C(=O)c2ccc(NS(=O)(=O)c3ccccc3C)cc2OC[C@@H](C)N(S(=O)(=O)c2ccccc2)C[C@H]1C ?
LGR2 inh: 2

Results for C[C@H]1C[C@@H]2[C@H]([C@@H](O)C[C@@]3(C)[C@H]2CC[C@]3(O)C(=O)CO)[C@@]2(C)C=CC(=O)C=C12 ?
KKLEB tox: 20; CF NFkB block: 74*; hiPSC survival: 4; TWEAK-Fn14 inh: -6; LGR2 inh: 21; HIF-2a block: 17

Results for O=C(/C=C/c1ccc([N+](=O)[O-])cc1)Nc1cccc(C(=O)Nc2ccccc2C(=O)O)c1 ?
KKLEB tox: -5; CF NFkB block: 15; hiPSC survival: -1; TWEAK-Fn14 inh: 71*; LGR2 inh: -4; HIF-2a block: 14

Results for Cc1ccncc1C(N)=O ?
KKLEB tox: 6; CF NFkB block: -6; hiPSC survival: 0; TWEAK-Fn14 inh: 9; LGR2 inh: 6; HIF-2a block: 10

What do the screens show for `CCN(CC)S(=O)(=O)c1ccc(Cl)c(NC(=O)COC(=O)c2cc(-c3ccccc3Cl)nc3ccccc23)c1`?
KKLEB tox: 2; CF NFkB block: 0; hiPSC survival: -1; TWEAK-Fn14 inh: 110*; LGR2 inh: 13; HIF-2a block: 14

Results for CCNC(=O)[C@@H]1[C@@H](CO)[C@@H]2Cn3c(ccc(C4=CCCC4)c3=O)[C@H]1N2Cc1ccncc1 ?
LGR2 inh: -14

How did O=C(NC1CCCC1)N1CC(=O)N2[C@@H](CO)[C@H](c3ccc(/C=C/c4ccccc4)cc3)[C@@H]2C1 do in these assays?
LGR2 inh: 24

What do the screens show for `O=C(N[C@@H]1C=C[C@H](CC(=O)N2CCOCC2)O[C@H]1CO)c1ccc2c(c1)OCO2`?
LGR2 inh: -5

Source: PubChem
